Test [1] in a line: qHTS assay to identify small molecule antagonists of the estrogen receptor beta (ER-beta) signaling pathway - cell viability counter screen (AID 1259382).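 Further: HEK293T cells carrying ER-beta-UAS-bla reporter stimulated with estradiol; series mostly up to about 92 µM; nearly all actives have a fitted effect of over 55% in size.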 The procedure, abridged: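 HEK293T ER-beta-UAS-bla, 2% charcoal-stripped FBS; compounds + 1nM E2 16 hr 37C; CellTiter-Glo luminescence, 30 min RT.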
A short description of test [2]: qHTS assay to identify small molecule agonists or antagonists of the thyroid stimulating hormone receptor (TSHR) signaling pathway - wild type cell line counter screen (AID 1259384; calls by dose curve). The procedure, abridged: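 Wild-type Hek293 cells, 800/well, 18 h at 37C, then compound with Ro20-1724 for 30 min RT. cAMP by HTRF (cAMP-d2/anti-cAMP cryptate), 1 h RT, fluorescence read. 15 concentrations, triplicates.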

The target in test [3] is Thyrotropin receptor (Homo sapiens) (UniProt P16473). In words: qHTS assay to identify small molecule antagonists of the thyroid stimulating hormone receptor (TSHR) signaling pathway (AID 1259385; calls by dose curve; further: nearly all actives have a fitted effect of over 20% in size). In short, it runs like this:
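TSHR-HEK293 cells (800/well) plated 18 h, then compounds with Ro20-1724 and TSH at 1.5 ng/mL final, 30 min at room temperature. cAMP quantified by HTRF (cAMP-d2/anti-cAMP-cryptate, 1 h); 15 concentrations in triplicate.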

Test [4] in a line: qHTS assay to identify small molecule agonists of the estrogen receptor alpha (ER-alpha) signaling pathway in the presence of an antagonist - cell viability counter screen (AID 1259386).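 Further: series mostly up to about 92 µM; cells exposed to compounds for 22 h at 37 °C before the viability read; nearly all actives have a fitted effect of over 30% in size.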 In short, it runs like this:
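Steps: 5-day stripped-FBS culture; seed and incubate 24hr; add ICI-182,780 (10.0nM final); pin 15-point compound titration; incubate 22hr at 37C; add CellTiter-Fluor at 21hr; read fluorescence.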
A general note: qHTS replaces the single test concentration by a dilution series.

The target in test [5] is Progesterone receptor (Homo sapiens) (UniProt P06401). In words: qHTS assay to identify small molecule agonists of the progesterone receptor (PR) signaling pathway (AID 1346784; calls by dose curve; further: nearly all actives have a fitted effect of over 30% in size; further: potency means the concentration at half of the fitted maximal effect). In short, it runs like this: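 HEK 293T PR-UAS-bla reporter cells, 2% charcoal-stripped FBS; 6 hr settle at 37C/5% CO2, compound (DMSO) 16 hr, LiveBLAzer B/G FRET substrate 2 hr RT, fluorescence intensity read.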
Progesterone receptor (Homo sapiens), sequence (P06401 whole entry, looked up): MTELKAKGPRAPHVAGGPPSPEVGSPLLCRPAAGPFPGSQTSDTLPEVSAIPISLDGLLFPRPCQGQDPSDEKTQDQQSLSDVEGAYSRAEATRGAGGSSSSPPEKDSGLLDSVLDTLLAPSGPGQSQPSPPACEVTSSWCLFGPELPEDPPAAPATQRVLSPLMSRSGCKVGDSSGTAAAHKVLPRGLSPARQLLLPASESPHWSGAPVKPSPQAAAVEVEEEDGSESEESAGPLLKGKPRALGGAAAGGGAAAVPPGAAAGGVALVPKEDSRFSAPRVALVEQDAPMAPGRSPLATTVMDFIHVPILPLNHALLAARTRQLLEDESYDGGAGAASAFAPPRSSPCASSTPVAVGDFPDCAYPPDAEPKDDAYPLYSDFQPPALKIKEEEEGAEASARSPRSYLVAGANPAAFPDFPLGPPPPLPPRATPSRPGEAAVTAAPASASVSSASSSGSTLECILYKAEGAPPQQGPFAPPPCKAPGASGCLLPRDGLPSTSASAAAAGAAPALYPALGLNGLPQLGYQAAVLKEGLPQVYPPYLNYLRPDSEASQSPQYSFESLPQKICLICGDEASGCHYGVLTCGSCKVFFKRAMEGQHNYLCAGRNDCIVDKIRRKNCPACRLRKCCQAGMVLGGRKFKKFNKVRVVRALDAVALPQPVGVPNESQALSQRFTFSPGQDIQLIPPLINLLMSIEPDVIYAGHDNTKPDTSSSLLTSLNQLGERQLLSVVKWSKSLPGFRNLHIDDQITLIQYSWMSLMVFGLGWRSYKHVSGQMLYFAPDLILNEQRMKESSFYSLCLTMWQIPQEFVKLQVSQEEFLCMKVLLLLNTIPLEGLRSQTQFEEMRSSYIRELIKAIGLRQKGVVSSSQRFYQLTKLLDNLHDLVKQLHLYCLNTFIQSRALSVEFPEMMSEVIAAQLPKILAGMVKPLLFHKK

The target is the same in test [6]. Briefly: qHTS assay to identify small molecule antagonists of the progesterone receptor (PR) signaling pathway (AID 1346795; active means well fitted inhibition curve with a large enough effect in the signal ratio in the repeat runs, not every such curve was filed as active; the % refers to the signal ratio; further: potency means the concentration at half of the fitted maximal effect). In short, it runs like this:
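Beta-lactamase reporter, HEK293T PR-UAS-bla line; 2% charcoal-stripped FBS; 6 hr pre-incubation, 37C/5% CO2. Compound + R5020 1 nM final, 16 hr. LiveBLAzer B/G FRET substrate, 2 hr RT; fluorescence intensity read.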

Test [7] is described as follows: qHTS assay to identify small molecule antagonists of the progesterone receptor (PR) signaling pathway - cell viability counter screen (AID 1346798). Further: series mostly up to about 92 µM; nearly all actives have a fitted effect of over 50% in size. The procedure, abridged: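 Luminescence readout (CellTiter-Glo, 30 min, RT) of viability in PR-UAS-bla HEK293T cells exposed to compound and R5020 agonist for 16 hr at 37C, 5% CO2; run in the same wells as the beta-lactamase reporter read.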

A short description of test [8]: qHTS assay to identify small molecule antagonists of the TGF-beta/Smad signaling pathway - cell viability counter screen (AID 1346824). Further: nearly all actives have a fitted effect of over 50% in size. The procedure, abridged:
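SBE-bla HEK 293T cells, incubated overnight, then compound plus 0.25 ng/mL TGF-beta1 (stock added) for 5 hr at 37 C. Viability was read in the same wells by CellTiter-Glo luminescence after 30 min at room temperature.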

Test [9] is described as follows: qHTS assay to identify small molecule agonists of the progesterone receptor (PR) signaling pathway - cell viability counter screen (AID 1346799; calls by dose curve; further: nearly all actives have a fitted effect of over 45% in size). In short, it runs like this: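 HEK293T PR-UAS-bla, 3,000 cells/well, 2% charcoal-stripped FBS; 6 h settle, compound 16 h at 37C/5% CO2; LiveBLAzer 2 h RT, then CellTiter-Glo 30 min RT, luminescence read.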
Test [10] has as its target Estrogen receptor (Homo sapiens) (UniProt P03372). In words: qHTS assay to identify small molecule agonists of the estrogen receptor alpha (ER-alpha) signaling pathway in the presence of an antagonist (AID 1259383; calls by dose curve; further: top concentration of the series differs between compounds; nearly all actives have a fitted effect of over 15% in size). The procedure, abridged:
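ER-alpha agonism measured under antagonist challenge: 10.0nM ICI-182,780 (final) plus compound, 15 concentrations, 22hr, VM7Luc4E2 ERE-luciferase cells. Read by luminescence.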

SMILES strings stand for the structures. Unmarked numbers belong to inactive results. Inconclusive results are not listed. Active and inactive are the calls of the source. Unless noted, the call rests on the fitted dose curve; in most records, active means well fitted curve in the direction sought with a large enough effect in the repeat runs; inconclusive means weak or mixed curves; inactive means no such curve, though single readings can be large; an effect the other way counts as inactive or inconclusive.
On the % scale 0 is the no-effect control and ±100 the full control effect.

Thyrotropin receptor (Homo sapiens), sequence (P16473 whole entry, looked up): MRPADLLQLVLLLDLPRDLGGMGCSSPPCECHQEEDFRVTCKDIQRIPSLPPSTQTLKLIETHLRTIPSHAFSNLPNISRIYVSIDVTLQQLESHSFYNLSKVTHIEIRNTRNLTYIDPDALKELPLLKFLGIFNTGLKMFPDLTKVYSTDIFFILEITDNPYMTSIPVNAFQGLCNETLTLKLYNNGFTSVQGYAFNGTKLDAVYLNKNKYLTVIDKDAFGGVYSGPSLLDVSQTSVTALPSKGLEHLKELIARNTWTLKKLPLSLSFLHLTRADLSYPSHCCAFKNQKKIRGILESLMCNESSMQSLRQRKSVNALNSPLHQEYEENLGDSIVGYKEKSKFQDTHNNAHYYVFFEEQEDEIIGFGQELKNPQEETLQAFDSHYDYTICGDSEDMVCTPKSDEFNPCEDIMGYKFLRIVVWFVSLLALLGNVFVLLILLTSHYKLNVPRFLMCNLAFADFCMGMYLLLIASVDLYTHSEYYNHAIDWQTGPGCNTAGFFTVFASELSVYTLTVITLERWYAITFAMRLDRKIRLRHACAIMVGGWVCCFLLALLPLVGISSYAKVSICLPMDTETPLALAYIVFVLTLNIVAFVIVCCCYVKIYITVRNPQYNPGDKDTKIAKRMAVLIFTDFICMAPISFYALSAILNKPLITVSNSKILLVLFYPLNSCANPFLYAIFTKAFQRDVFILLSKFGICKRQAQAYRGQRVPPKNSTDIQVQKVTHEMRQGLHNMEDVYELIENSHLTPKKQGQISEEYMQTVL
Estrogen receptor (Homo sapiens), sequence (P03372 whole entry, looked up): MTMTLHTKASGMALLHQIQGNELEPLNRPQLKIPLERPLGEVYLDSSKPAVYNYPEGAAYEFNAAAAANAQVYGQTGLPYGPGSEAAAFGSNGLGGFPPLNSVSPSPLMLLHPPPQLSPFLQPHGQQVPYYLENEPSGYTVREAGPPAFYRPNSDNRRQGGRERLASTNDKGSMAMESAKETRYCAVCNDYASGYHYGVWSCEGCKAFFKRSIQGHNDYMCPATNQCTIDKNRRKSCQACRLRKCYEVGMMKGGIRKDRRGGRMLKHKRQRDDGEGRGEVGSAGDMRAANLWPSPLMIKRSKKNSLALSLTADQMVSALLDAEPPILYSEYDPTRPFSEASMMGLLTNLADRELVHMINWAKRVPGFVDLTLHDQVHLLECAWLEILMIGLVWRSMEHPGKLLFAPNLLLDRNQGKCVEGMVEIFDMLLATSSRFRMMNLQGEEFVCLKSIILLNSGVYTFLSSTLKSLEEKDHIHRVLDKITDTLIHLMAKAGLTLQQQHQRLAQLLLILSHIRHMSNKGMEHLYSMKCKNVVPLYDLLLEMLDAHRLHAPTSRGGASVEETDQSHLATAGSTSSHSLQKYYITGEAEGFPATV

Take `C[CH2][Ge]([Cl])([CH2]C)[CH2]C`: the call in test [1], in test [2], in [3] and in test [8] was inactive. Besides, the Potency entry in test [4], in [5], in test [6] and in test [7] was “inactive” in each case.
On to `CCCCC/C=C/CC(=O)OC`, for which the molecule was called inactive in test [1], in test [2], in [3] and in test [8]. Besides, the Potency result in test [5], in test [7] and in [9] was “inactive” throughout.
For the molecule `CC(=O)OCCCc1ccccc1`, the molecule was classed as inactive in [1], in [2], in test [3] and in [8]. Besides, the Potency entry in [4], in test [5], in test [6], in [7] and in test [9] was “inactive” throughout.
As for `O=C(O)c1ccccc1C(=O)OCc1ccccc1`, the molecule was classed as inactive in test [1], in test [2] and in test [3]. Moreover, the Potency result in test [5], in [6] and in test [7] was “inactive” in each case.
For `O=C(c1ccc2c(c1)C(=O)OC2=O)c1ccc2c(c1)C(=O)OC2=O`, the result in [1], in [2], in test [3] and in test [8] was inactive. For the same molecule, the Potency entry in test [4], in test [5], in test [6], in [7] and in test [9] was “inactive” in each case.
For `CCCCCCCCCCCCCCCCI`, the activity change, negative = cytotoxicity in [1] was -0.0745% [at 19 µM]; in test [4] it was -3.61% [at 19 µM]; in test [7], 17.5% [at 18.9 µM]; in test [9], -9.05% [at 19 µM]. Also, the cAMP activity change in test [2] is 5% [at 18.9 µM]. In addition, the results for the activity change, negative = inhibition in [3] and in test [6] were -4.61% [at 19 µM] and -3.13% [at 18.9 µM], respectively. The activation in test [5] is 0.0661% [at 19 µM]. In test [8], the viability change, negative = cytotoxic is -2.44% [at 15.8 µM].
On to `Cc1ccc(S(=O)(=O)NC(=O)NC2CCCCCCC2)cc1`, for which the result in test [1], in [2], in [3] and in test [8] was inactive. For the same molecule, the Potency result in test [4], in test [5], in [6], in test [7] and in test [9] was “inactive” each time.
Regarding `NS(=O)(=O)c1cc2c(cc1Cl)NC(C(Cl)Cl)NS2(=O)=O` (stereo not drawn), the outcome in test [1], in test [2], in [3] and in test [8] was inactive. Further, the Potency entry in test [4], in [5], in [6], in test [7] and in test [9] was “inactive” throughout.
In the case of `CC(C)c1ccccc1O`, the result in [1], in test [2], in test [3] and in [8] was inactive. The Potency entry in [4], in [5], in [6] and in test [7] was “inactive” in each case.
Consider `c1ccccc1`, for which the molecule was classed as inactive in test [1], in test [2], in test [3] and in test [8]. Moreover, the Potency entry in test [4], in test [6] and in test [7] was “inactive” in each case.
On to `CC(C)COC(=O)CCCCC(=O)OCC(C)C`, for which the outcome in test [1], in test [2], in [3] and in [8] was inactive. Further, the Potency entry in test [5], in test [6], in test [7] and in [9] was “inactive” each time.
Regarding `CCC(=O)OCCC(C)CCC=C(C)C` (stereo not drawn), the molecule was classed as inactive in test [1], in test [2] and in [3]. The Potency result in [4], in [5], in [6], in test [7] and in test [9] was “inactive” in each case.
For `O=C1c2ccccc2-c2ccccc21`, the molecule was called inactive in [1], in [2], in [3] and in test [8]. In addition, the Potency entry in test [4], in test [5], in [6], in [7] and in test [9] was “inactive” in each case.
On to `Cc1ccccc1N1CCN(CCc2nnc3n2CCCC3)CC1`, for which the call in [1], in test [2], in test [3] and in [8] was inactive. In addition, the Potency result in test [4], in test [5], in test [6] and in test [7] was “inactive” throughout.
For the molecule `C=C[C@@H](C)CCC=C(C)C`, the molecule was called inactive in [1], in [2], in test [3] and in [8]. The Potency result in test [4], in test [5], in test [6], in test [7] and in test [9] was “inactive” each time.
Turning to `CC(C)=CC(C)(C)C`, the result in test [1], in test [2] and in test [3] was inactive. Further, the Potency entry in [4], in test [5], in [6], in [7] and in [9] was “inactive” throughout.
Turning to `CCCCCCCCCCCCCCCC(=O)NCCO`, the call in [1], in [2], in test [3] and in [8] was inactive. Moreover, the Potency entry in test [4], in test [5], in test [6], in test [7] and in test [9] was “inactive” in each case.
`C1=CCC(c2ccccc2)CC1` (stereo not drawn): the call in test [1], in test [2] and in test [8] was inactive. Moreover, the Potency result in test [4], in test [5], in [6], in [7] and in test [9] was “inactive” each time.
With `C=COCCOCCOC=C`, the molecule was classed as inactive in [1] and in test [8]. The Potency result in test [5], in test [6], in test [7] and in test [9] was “inactive” each time.
For `CCOC(=O)CCc1ccccc1`, the molecule was called inactive in test [1], in test [2] and in test [8]. In addition, the Potency result in test [4], in [5], in test [6] and in test [9] was “inactive” throughout.
Take `C[C@@H]1C[C@H]2[C@@H]3C[C@H](F)C4=CC(=O)C=C[C@]4(C)[C@@]3(F)[C@@H](O)C[C@]2(C)[C@@]1(O)C(=O)CO`: the outcome in [1], in [2] and in test [8] was inactive. Also, the Potency result in test [4], in [7] and in test [9] was “inactive” throughout. In addition, the Potency in test [5] is 5.96 µM (active).
For `CCCCCC1CCCC(=O)O1` (stereo not drawn), the molecule was called inactive in test [1], in [2] and in test [8]. Also, the Potency entry in test [4], in [5] and in [7] was “inactive” each time.
Take `CC1(N)CCC(C(C)(C)N)CC1` (stereo not drawn): the outcome in [1], in test [2], in test [3] and in test [8] was inactive. Moreover, the Potency result in [6] and in [7] was “inactive” in each case.
For the molecule `CCOC(=O)CC(CC(=O)OCC)(OC(C)=O)C(=O)OCC`, the call in test [1] and in test [8] was inactive. Besides, the Potency result in test [4], in test [5], in test [6], in test [7] and in [9] was “inactive” in each case.
As to `Oc1ccccc1Cc1ccccc1O`, the outcome in [10], in test [2], in [3] and in test [8] was inactive. The Potency result in [4] was “inactive”. For the same molecule, the Potency in test [6] is 27.3 µM (active).
